Data on 103 molecules can be found in PubChem BioAssay AID504329 (Southern Research Specialized Biocontainment Screening …, 2011).

Structures are written as SMILES. Out of some 340,000 compounds screened, about 1,000 (0.29%) were called active. These entries were drawn from the full list. Results with a measured potency or affinity are listed apart. Unmarked numbers belong to inactive results. No stated cut-off is given here; in the data, inconclusive means inhibition above about 27% without an active follow-up result; inactive means below that.

This experiment is described as follows: NS1A inhibition, H1N1 influenza, cell based functional assay (AID 504329). The conditions noted are these: percent inhibition, at 12.5 µM, active compounds read high.
`CCCN(CC(=O)Nc1ccccc1C)C(=O)c1ccc(=O)n(Cc2ccccc2)n1`: the inhibition (usually the relative decrease from the control value, in per cent) was 5.93%.
Consider `CN(C)N1C(N)=C(C#N)C(c2cccnc2)C2=C1CCCC2=O` (stereo not drawn), for which the inhibition is 0.98%.
Next, `COc1ccc(Cl)cc1NS(=O)(=O)c1cn(C)nc1C`: -6.95%.
Next, `Cc1c(C)n(Cc2ccccc2)c2ccc(C(=O)OCCN(C)C)cc12`: 18.7%; `Cc1c(C)n(CCN(C)C)c2ccc(C(=O)OCCN(C)C)cc12`: -4.19%.
Next, `CCn1ccnc1CN(C)Cc1cn(-c2cc(C)ccc2C)nc1-c1ccccc1`: 7.7%; `Cc1ccc(C)c(-n2cc(CNCCCn3cccn3)c(-c3ccccc3)n2)c1`: -27.8%.
As for `CCOC(=O)C1(C(=O)OCC)NC(=O)CC1C` (stereo not drawn), the inhibition is 1.41%.
Turning to `O=C(N/N=C/c1ccc2ncccc2c1)c1cc(-c2cccs2)nc2ccccc12`, the inhibition was -4.78%.
As to `C/C(=N\NC(=O)c1cc(C)nc2ccccc12)c1ccncc1`, the inhibition was 7.15%.
Next, `NNC(=O)c1cc(-c2cccs2)nc2ccccc12`: 25.3%; `C/C(=N\NC(=O)c1cc(C)nc2ccccc12)c1ccco1`: -1.27%.
Consider `COc1ccc(CC(=O)Nc2nc(-c3ccncc3)cs2)cc1`, for which the inhibition was 3.49%.
Next, `O=C(Oc1ccc(/C=N/NC(=O)c2ccccc2O)cc1)c1ccccc1`: 1.64%.
Next, `Cc1nn(-c2ccccc2)c(N2CCCC2)c1/C=N/NC(=O)c1ccccc1O`: -10.1%.
Next, `CCOC(=O)C1CCCN(C(=O)C2CCN(Cc3nc(-c4ccc(Cl)cc4)oc3C)CC2)C1` (stereo not drawn): -0.69%.
For the molecule `COC(=O)c1ccc(COc2ncnc3ccccc23)o1`, the inhibition is 2.36%.
Next, `CC1=C/C(=C(\c2ccc(O)c(C)c2)c2ccccc2S(=O)(=O)O)C=CC1=O`: -2.96%; `CC1=C/C(=C(/c2ccc(O)c(C)c2)c2ccccc2S(=O)(=O)O)C=CC1=O`: 12.6%.
Turning to `O=[N+]([O-])c1ccc(N2CCOCC2)c([N+](=O)[O-])c1`, the inhibition was 4.03%.
Next, `O=[N+]([O-])c1ccc([N+](=O)[O-])c(Nc2ccc(N3CCOCC3)cc2)c1`: -0.167%; `NC(=O)c1ccccc1N/C=C/C(=O)c1ccccc1`: 1.83%; `COc1ccc(Cn2c(=O)[nH]c3cc(C(=O)N4CCN(c5ccc(OC)cc5)CC4)ccc3c2=O)cc1`: -8.57%.
Take `Cc1ccc(NC(=O)COC(=O)Cn2ccc(C(F)(F)F)n2)cc1Cl`: the inhibition was 0.4%.
Next, `CN=c1scc(-c2ccco2)n1/N=C/c1ccc(O)c(O)c1`: 19.1%; `CCN=c1scc(-c2ccco2)n1/N=C/c1ccc(OC)c(O)c1`: 28.8%; `CN(CC(=O)Nc1ccccc1Cl)C(=O)C1CCN(C(=O)c2ccc(F)cc2)CC1`: -9.67%.
Next, `Cc1cc(C(=O)Nc2cccc(S(=O)(=O)N3CCOCC3)c2)c2ccccc2n1`: -7.61%.
Next, `COc1ccc(Br)cc1/C=N/NC(=O)C[n+]1ccccc1`: -3.17%; `O=C(C[n+]1ccccc1)N/N=C/c1ccc(Br)cc1`: 3.75%.
For the molecule `O=C(Cc1ccccc1)N/N=C/c1cc(Br)cc(Br)c1O`, the inhibition was -3.61%.
Next, `O=C(C[n+]1ccccc1)N/N=C/c1cc(Br)ccc1F`: 2.1%; `O=S(=O)(NN1CCOCC1)c1ccc(Br)cc1`: -5.55%.
Next, `COc1ccc(/C=N/NC(=O)C2c3ccccc3-c3ccccc32)cc1`: 1.63%; `O=C(NNC(=O)c1ccccc1Cl)c1ccccc1Cl`: -1.97%.
As for `Cc1ccc(/C=C2\C(=O)NC(=S)N(c3ccccc3F)C2=O)s1`, the inhibition was -6.98%.
Next, `O=C(NNC(=O)C1CC=CCC1)c1ccccc1Cl` (stereo not drawn): -13.4%; `CCNC(=S)NNC(=O)c1ccncc1`: -6.57%.
Next, `Cc1ccccc1SCC(=O)NNC(=O)c1ccccc1O`: -9.27%.
Next, `O=C1/C(=C/c2cccs2)NC(=S)N1C1CC1`: 25.9%; `CCOC(=O)C1CCN(/C=C2\C(=O)NC(=S)N(CC)C2=O)CC1`: 1.72%.
With `COc1ccc(/C=C2/C(=O)NC(=S)N(C3CC3)C2=O)cc1CN1C(=O)c2ccccc2C1=O`, the inhibition is -5.91%.
Next, `Cc1cccc(NC(=O)COc2ccc(/C=N\n3cnnc3)cc2)c1`: -2.09%; `CS(=O)(=O)N1CCN(C(=O)Cc2ccc(Br)cc2)CC1`: -21.4%.
Next, `O=C(O)/C=C/c1cn(-c2ccccc2)nc1-c1ccccc1`: -7.13%.
`CCOc1ccc(C(C(=O)NC2CCCCC2)N(C(=O)c2ccccn2)c2cccnc2)cc1` (stereo not drawn): the inhibition was -3.97%.
Next, `CCCCCCCCNc1nc(Cl)nc(NCc2ccco2)n1`: -0.33%.
Next, `O=C(O)c1ccccc1NS(=O)(=O)c1cccc2nsnc12`: -1.24%.
Next, `O=C(N/N=C/c1c(O)n(C2CCCCC2)c(=S)[nH]c1=O)c1ccccc1O`: -5.43%.
On to `O=C(NNC(=S)NC1CCCCC1)c1ccccc1O`, for which the inhibition is 5.32%.
Turning to `Cn1nccc1C(=O)Nc1sc2c(c1C(N)=O)CCCC2`, the inhibition is -3.24%.
Next, `CN1CCN(Cc2cc(Cl)c3cccnc3c2OC(=O)c2cccs2)CC1`: -0.27%.
Next, `Oc1c(I)cc(Cl)c2cccnc12`: -16.7%.
Next, `O=C(Oc1c(CN2CCOCC2)cc(Cl)c2cccnc12)c1ccc(F)cc1`: 5.6%.
For the molecule `Oc1cc2c(cc1CN1CCc3ccccc3C1)OCO2`, the inhibition is 13.1%.
Next, `Oc1ccc(CNc2ccccc2F)c2cccnc12`: 12.8%; `Oc1ccc(CNc2ccccc2)c2cccnc12`: 10.6%; `O=c1oc2ccccc2c(O)c1Cc1cc(Cl)c2cccnc2c1O`: -5.95%.
Turning to `Oc1ccc(CNc2ccc(F)cc2)c2cccnc12`, the inhibition was 28.1%.
As for `CC(=O)OCC(=O)c1ccc2ccn(C(C)=O)c2c1`, the inhibition was 2.53%.
Next, `c1ccc(CN(Cc2cccs2)C(c2cccs2)c2nnnn2C2CCCC2)cc1` (stereo not drawn): 4.12%.
Take `CSc1cc(-c2ccc(Cl)cc2)c(C(=O)N2CCCC2)s1`: the inhibition is -3.23%.
Next, `O=S(=O)(c1cc(F)ccc1F)N1CCN(C2CCCCC2)CC1`: 0.25%; `Cn1c(=Nc2ccccc2)sc2ccccc21`: 9.39%; `COc1ccc(N=c2sc3ccccc3n2C)cc1`: 1.52%.
Take `O=C(COC(=O)/C=C/c1cccc(Cl)c1)NC1CCCC1`: the inhibition is -4.83%.
Consider `CC(C)(C)c1ccc(-c2n[nH]c(=S)n2CC2CCCO2)cc1` (stereo not drawn), for which the inhibition is 3.44%.
Regarding `O=C/C=C/c1ccccc1`, the inhibition was 2.7%.
For the molecule `Cc1ccc(C2=NOC(=O)/C2=C\C=C\c2ccccc2)cc1`, the inhibition was -3.38%.
Next, `CC1=C(C)N(C)[C@H](c2ccccc2Br)[C@H](O)C1=O`: -9.31%; `O=C(CSc1nnc(-c2cccnc2)n1Cc1ccccc1)N1CCOCC1`: 0.45%; `Cc1nc2ncccn2c1-c1csc(Nc2ccc(O)cc2)n1`: 5.22%.
Next, `Cc1ccc(Nc2nc(-c3c(C)nc4ncccn34)cs2)cc1`: -0.31%.
Next, `S=C(NCc1ccco1)Nc1ccc(Cl)cc1Cl`: 0.07%.
`Cc1nc2ccccc2c(=O)n1CCCN1CCOCC1`: the inhibition was -0.85%.
Regarding `N=c1n(CCN2CCOCC2)c2ccccc2n1CC(=O)c1cccc([N+](=O)[O-])c1`, the inhibition is 0.36%.
Next, `O=c1[nH]c(-c2ccccn2)nc2sc(-c3ccccc3)cc12`: 1.57%; `CCc1cc2c(=O)[nH]c(-c3ccncc3)nc2s1`: -1.62%; `COC(=O)c1cc(NS(=O)(=O)c2ccc(NC(C)=O)cc2)ccc1Cl`: 10.8%.
Next, `O=C(NCCCN1CCOCC1)C(=O)N/N=C/c1ccccc1Cl`: -2.62%; `Oc1cccc(/C=N/NC(=S)NCCN2CCOCC2)c1O`: -11.6%.
Next, `O=C(NCCCN1CCOCC1)C(=O)N/N=C/c1cccc2ccccc12`: -23.6%; `S=C(NCCN1CCOCC1)N/N=C/c1ccccc1`: 4.1%.
`COc1cc(OC)c(OC)cc1/C=N/NC(=S)NCCN1CCOCC1`: the inhibition is -3.02%.
Next, `CCCCNC(=S)N/N=C/c1cccc(OCC)c1O`: -0.5%; `COc1cc(/C=N/NC(=S)NCCN2CCOCC2)cc(OC)c1OC`: -0.84%; `COc1cc(/C=N/NC(=S)NCCN2CCOCC2)ccc1O`: -6.09%.
Next, `N#C/C(=C\Nc1ccc(Cl)cc1)S(=O)(=O)c1ccccn1`: -7.92%.
Next, `Cc1ccc2nc(SCC(=O)Nc3cccc([N+](=O)[O-])c3)[nH]c2c1`: 4.1%.
For `CCOC(=O)C1=C(C)C(c2ccccc2O)NC(=O)N1` (stereo not drawn), the inhibition was -4.1%.
Next, `CCCOc1ccc(-c2nc(OCC)c3ccccc3n2)cc1`: -12.4%; `COc1cc2c(cc1OC)C(c1ccsc1)CC(=O)N2` (stereo not drawn): 2.33%.
Turning to `O=C(O)c1ccccc1Nc1ccnc(Cl)n1`, the inhibition was 4.77%.
Turning to `O=C(O)c1ccccc1Nc1ccccc1C(=O)O`, the inhibition is 5.1%.
Next, `CCOC(=O)N1CCC(=C(C#N)C(=O)Nc2cc(OC)ccc2OC)CC1`: 7.42%; `Cc1nc(SCC(=O)Nc2cccc(Cl)c2)n[nH]1`: -19.4%; `COc1ccccc1NC(=O)CSc1n[nH]c(-c2ccco2)n1`: -13%.
As to `O=C(CSc1n[nH]c(-c2cccnc2)n1)Nc1ccccc1`, the inhibition is -8.39%.
Next, `O=C(CSc1n[nH]c(-c2ccncc2)n1)Nc1ccccc1`: -1.24%.
Next, `COc1ccccc1NC(=O)CSc1n[nH]c(-c2cccnc2)n1`: 2.96%; `O=C(CSc1n[nH]c(-c2ccco2)n1)Nc1ccccc1F`: 2.4%; `COc1ccccc1-c1nc(SCC(=O)Nc2ccccc2F)n[nH]1`: -2.78%.
For the molecule `O=C(CSc1n[nH]c(-c2cccnc2)n1)Nc1cccc(Cl)c1`, the inhibition is 0.29%.
